In PubChem BioAssay AID1159580 (chemical genetic matrix, 2015):
Screen size: about 5,500 compounds; about 2,000 (36%) were called active. About 18% were inconclusive and are not listed. Rule as the data show it: active = normalized growth mostly below about 0.91 (no sharp cut-off); inconclusive = no clear call, values can overlap the other calls; inactive = mostly above about 0.92. The list shows a part of the results.

Test: chemical genetic growth profiling, strain panel (AID 1159580);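 also: tested at 20 µM; growth read once vehicle control cultures reached saturation at 30 °C; 1 = growth at the plate median or of vehicle wells; lower values mean less growth of the strain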
Conditions: growth OD

Measured: normalized growth

CON
inactive: S. cerevisiae deletion strains, locus YJR075W, strain HOC1, active compounds read low 1.02 | S. cerevisiae deletion strains, locus YKL009W, strain mrt4, active compounds read low 0.978 | S. cerevisiae deletion strains, locus YKL068W, active compounds read low 0.992 | S. cerevisiae deletion strains, locus YKL085W, strain MDH1 (second series), active compounds read low 1.04 | S. cerevisiae deletion strains, locus YKL085W, strain MDH1, active compounds read low 1.04 | S. cerevisiae deletion strains, locus YKL160W, strain elf1, active compounds read low 1.06 | S. cerevisiae deletion strains, locus YKL190W, strain CNB1, active compounds read low 1 | S. cerevisiae deletion strains, locus YKR001C, strain vps1, active compounds read low 0.989 | S. cerevisiae deletion strains, locus YKR026C, strain gcn3, active compounds read low 0.993 | S. cerevisiae deletion strains, locus YKR091W, strain srl3, active compounds read low 0.998 | S. cerevisiae deletion strains, locus YLL001W, strain dnm1, active compounds read low 1 | S. cerevisiae deletion strains, locus YLL026W, active compounds read low 1.01 | S. cerevisiae deletion strains, locus YLL041C, strain sdh2, active compounds read low 0.988 | S. cerevisiae deletion strains, locus YLR027C, strain aat2, active compounds read low 1.01 | S. cerevisiae deletion strains, locus YLR039C, strain RIC1, active compounds read low 1.01 | S. cerevisiae deletion strains, locus YLR058C, strain SHM2, active compounds read low 1.01 | S. cerevisiae deletion strains, locus YLR102C, strain apc9, active compounds read low 0.989 | S. cerevisiae deletion strains, locus YLR113W, strain HOG1, active compounds read low 0.988 | S. cerevisiae deletion strains, locus YLR221C, strain rsa3, active compounds read low 0.984 | S. cerevisiae deletion strains, locus YLR258W, strain gsy2, active compounds read low 1.01 | S. cerevisiae deletion strains, locus YLR262C, strain YPT6 (second series), active compounds read low 0.999 | S. cerevisiae deletion strains, locus YLR262C, strain YPT6, active compounds read low 1.01 | S. cerevisiae deletion strains, locus YLR268W, strain sec22, active compounds read low 0.995 | S. cerevisiae deletion strains, locus YLR320W, strain mms22, active compounds read low 1.02 | S. cerevisiae deletion strains, locus YLR330W, strain CHS5, active compounds read low 1.01 | S. cerevisiae deletion strains, locus YLR342W, strain FKS1 (second series), active compounds read low 0.999 | S. cerevisiae deletion strains, locus YLR342W, strain FKS1, active compounds read low 1.01 | S. cerevisiae deletion strains, locus YLR357W, strain rsc2, active compounds read low 0.97 | S. cerevisiae deletion strains, locus YLR370C, strain arc18, active compounds read low 1.04 | S. cerevisiae deletion strains, locus YLR371W, strain rom2, active compounds read low 0.99 | S. cerevisiae deletion strains, locus YLR384C, strain iki3, active compounds read low 1.01 | S. cerevisiae deletion strains, locus YLR418C, strain cdc73, active compounds read low 1.03 | S. cerevisiae deletion strains, locus YML016C, strain PPZ1, active compounds read low 1 | S. cerevisiae deletion strains, locus YML032C, strain rad52, active compounds read low 1.01 | S. cerevisiae deletion strains, locus YML120C, strain ndi1, active compounds read low 1 | S. cerevisiae deletion strains, locus YML124C, strain tub3, active compounds read low 0.987 | S. cerevisiae deletion strains, locus YMR058W, strain fet3, active compounds read low 0.998 | S. cerevisiae deletion strains, locus YMR078C, strain ctf18, active compounds read low 0.99 | S. cerevisiae deletion strains, locus YMR125W, strain sto1, active compounds read low 0.987 | S. cerevisiae deletion strains, locus YMR129W, active compounds read low 1.02 | S. cerevisiae deletion strains, locus YMR205C, strain PFK2, active compounds read low 1 | S. cerevisiae deletion strains, locus YMR223W, strain ubp8, active compounds read low 0.993 | S. cerevisiae deletion strains, locus YMR231W, strain pep5, active compounds read low 0.996 | S. cerevisiae deletion strains, locus YMR263W, strain SAP30, active compounds read low 1 | S. cerevisiae deletion strains, locus YMR307W, strain GAS1, active compounds read low 1.09 | S. cerevisiae deletion strains, locus YNL067W, strain RPL9B, active compounds read low 1.03 | S. cerevisiae deletion strains, locus YNL071W, strain lat1, active compounds read low 0.985 | S. cerevisiae deletion strains, locus YNL153C, strain GIM3, active compounds read low 1.04 | S. cerevisiae deletion strains, locus YNL183C, strain NPR1, active compounds read low 0.927 | S. cerevisiae deletion strains, locus YNL209W, strain ssb2, active compounds read low 1.01 | S. cerevisiae deletion strains, locus YNL233W, strain BNI4, active compounds read low 1.04 | S. cerevisiae deletion strains, locus YNL248C, strain rpa49, active compounds read low 1.02 | S. cerevisiae deletion strains, locus YNL250W, strain rad50, active compounds read low 0.99 | S. cerevisiae deletion strains, locus YNL271C, strain bni1, active compounds read low 0.986 | S. cerevisiae deletion strains, locus YNL298W, strain CLA4, active compounds read low 0.981 | S. cerevisiae deletion strains, locus YNL307C, strain MCK1, active compounds read low 0.993 | S. cerevisiae deletion strains, locus YNL322C, strain KRE1 (second series), active compounds read low 1.01 | S. cerevisiae deletion strains, locus YNR049C, strain mso1, active compounds read low 1 | S. cerevisiae deletion strains, locus YNR052C, strain pop2, active compounds read low 0.978 | S. cerevisiae deletion strains, locus YOL006C, strain TOP1, active compounds read low 1.08 | S. cerevisiae deletion strains, locus YOL012C, strain htz1 1.2 | S. cerevisiae deletion strains, locus YOL147C, strain pex11, active compounds read low 0.998 | S. cerevisiae deletion strains, locus YOR001W, strain rrp6, active compounds read low 0.968 | S. cerevisiae deletion strains, locus YOR061W, strain CKA2, active compounds read low 1 | S. cerevisiae deletion strains, locus YOR069W, strain VPS5, active compounds read low 0.993 | S. cerevisiae deletion strains, locus YOR070C, strain gyp1, active compounds read low 1.02 | S. cerevisiae deletion strains, locus YOR080W, strain dia2, active compounds read low 0.996 | S. cerevisiae deletion strains, locus YOR083W, strain WHI5, active compounds read low 1.03 | S. cerevisiae deletion strains, locus YOR106W, strain vam3, active compounds read low 1.02 | S. cerevisiae deletion strains, locus YOR136W, strain idh2, active compounds read low 0.98 | S. cerevisiae deletion strains, locus YOR144C, strain elg1, active compounds read low 0.995 | S. cerevisiae deletion strains, locus YOR184W, strain ser1, active compounds read low 0.958 | S. cerevisiae deletion strains, locus YOR231W, strain MKK1, active compounds read low 1.04 | S. cerevisiae deletion strains, locus YOR265W, strain rbl2, active compounds read low 1.01 | S. cerevisiae deletion strains, locus YOR270C, strain vph1, active compounds read low 1.04 | S. cerevisiae deletion strains, locus YOR290C, strain snf2, active compounds read low 1.07 | S. cerevisiae deletion strains, locus YOR316C, strain cot1, active compounds read low 0.983 | S. cerevisiae deletion strains, locus YPL051W, strain arl3, active compounds read low 1.04 | S. cerevisiae deletion strains, locus YPL055C, strain LGE1, active compounds read low 1.09 | S. cerevisiae deletion strains, locus YPL078C, strain atp4, active compounds read low 1.04 | S. cerevisiae deletion strains, locus YPL106C, strain sse1, active compounds read low 1.01 | S. cerevisiae deletion strains, locus YPL240C, strain hsp82, active compounds read low 1 | S. cerevisiae deletion strains, locus YPL256C, strain CLN2, active compounds read low 0.993 | S. cerevisiae deletion strains, locus YPR119W, strain clb2, active compounds read low 0.99 | S. cerevisiae deletion strains, locus YPR141C, strain kar3, active compounds read low 0.989 | S. cerevisiae deletion strains, locus YPR163C, strain tif3, active compounds read low 0.991 | S. cerevisiae deletion strains, locus YPR167C, strain met16, active compounds read low 0.984 | S. cerevisiae deletion strains, strain wtn01, active compounds read low 0.978 | S. cerevisiae strains, strain wild type, active compounds read low 0.997
